Measurements: PubChem BioAssay
Activity calls are given as the source filed them. Unless noted, how the calls were made is not given here.

Legend:
[1] = test system: Wnt5a (protein binding on small-molecule microarray); experiment: Wnt5a binders on small-molecule microarray, primary screen, biophysical, 635/667 nm fluorescence (AID 1142); settings: 635 nm fluorescence, higher = more signal;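 further: fluorescence read at 667 nm with signal to noise per printed feature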
[2] = cell viability in Huh7 cells, primary screen, cytotoxicity control for HCV replication inhibitor project, CellTiter-Glo luminescence, basal, 48 h (AID 1143); settings: Huh7 HCV replicon, higher = more signal, called active from +8 up or from −8 down;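 further: Huh7 hepatoma cells carrying a hepatitis C replication reporter with no stimulus; test concentration not given here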
[3] = P. aeruginosa biofilm formation inhibitors, primary screen, PAO1 strain, BacTiter-Glo luminescence, LB-PBS (AID 1144); settings: 12 h, higher = more signal
[4] = CREB reporter modulators without forskolin, primary screen, cell-based, PC12, CRE-LacZ reporter, unstimulated (AID 1145); settings: no forskolin, luminescence, 4.5 h, higher = more signal, called active from +8 up or from −8 down
[5] = CREB reporter modulators under forskolin, primary screen, cell-based, PC12, CRE-LacZ reporter, forskolin-stimulated (AID 1146); settings: luminescence, 4.5 h, higher = more signal, called active from +8 up or from −8 down;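 further: PC12 cells with 6xCRE LacZ reporter stimulated by forskolin 10 µM; beta-galactosidase reporter signal reflecting CREB driven transcription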
[6] = target: Streptavidin (Streptomyces avidinii) (UniProt P22629); experiment: streptavidin binders on small-molecule microarray, primary screen, artefact control for SMM compound annotation, biophysical, 635/667 nm fluorescence (AID 1147); settings: streptavidin binding, higher = more signal;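 further: signal reflects streptavidin binding to arrayed compounds as a control protein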
[7] = small-molecule binders of probe aInhba, primary screen, biochemical, small-molecule microarray, 635/667 nm fluorescence (AID 1148); settings: higher = more signal;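 further: score merges 667nm spot fluorescence with signal-to-noise for antibody binding to printed compounds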
Torsin-1A (Homo sapiens) [8] = target: Torsin-1A (Homo sapiens) (UniProt O14656); experiment: torsin A binders from cell lysate, primary screen, small-molecule microarray, wild-type, 635/667 nm (AID 1149); settings: COS7 hTOR1A-WT lysate, 635 nm fluorescence, higher = more signal
Torsin-1A (Homo sapiens) [9] = target: Torsin-1A (Homo sapiens) (UniProt O14656); experiment: small-molecule binders of mutant TOR1A in lysate, primary screen, cell lysate, small-molecule microarray, COS7 lysate, 635/667 nm fluorescence (AID 1150); settings: COS7 hTOR1A mutant lysate, 635 nm fluorescence, higher = more signal;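 further: score pools 667 nm emission and signal to noise measuring lysate protein binding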
[10] = test system: Sonic hedgehog protein (Shh); experiment: small-molecule binders of Shh protein, primary screen, biochemical, small-molecule microarray, 635/667 nm fluorescence (AID 1151); settings: small-molecule microarray binding, 635 nm fluorescence; higher = more signal;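 further: Shh protein binding to compounds spotted on small-molecule microarray slides; score combines spot fluorescence intensity with signal-to-noise across triplicate slides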

Sequence of Streptavidin (Streptomyces avidinii) (P22629 whole entry, looked up): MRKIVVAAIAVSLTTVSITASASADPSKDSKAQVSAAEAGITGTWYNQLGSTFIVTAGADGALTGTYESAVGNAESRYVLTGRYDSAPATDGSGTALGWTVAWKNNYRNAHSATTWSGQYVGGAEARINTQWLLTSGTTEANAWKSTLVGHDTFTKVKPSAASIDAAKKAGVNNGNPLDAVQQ
Sequence of Torsin-1A (Homo sapiens) (O14656 whole entry, looked up): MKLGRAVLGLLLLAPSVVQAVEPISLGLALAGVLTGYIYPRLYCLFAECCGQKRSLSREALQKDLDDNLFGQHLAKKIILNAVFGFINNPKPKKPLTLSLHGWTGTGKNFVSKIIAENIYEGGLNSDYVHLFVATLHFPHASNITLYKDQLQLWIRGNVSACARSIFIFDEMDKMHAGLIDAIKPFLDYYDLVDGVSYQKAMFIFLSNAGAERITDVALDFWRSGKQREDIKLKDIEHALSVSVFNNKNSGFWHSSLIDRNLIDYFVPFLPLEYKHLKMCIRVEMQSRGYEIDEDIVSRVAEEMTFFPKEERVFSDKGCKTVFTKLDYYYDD

Row | SMILES | composite z-score [1] | z-score [2] | z-score [3] | z-score [4] | z-score [5] | composite z-score [6] | composite z-score [7] | composite z-score (Torsin-1A (Homo sapiens) [8]) | composite z-score (Torsin-1A (Homo sapiens) [9]) | composite z-score [10]
1 | COCCOC(=O)N1C(=O)[C@@]2(c3cc(C#CCNC(N)=O)ccc31)[C@H](C(=O)N1CCN(c3ncccn3)CC1)[C@H]1C(=O)O[C@H](c3ccccc3)[C@H](c3ccccc3)N1[C@@H]2c1ccccc1OCCO | 0.518 | -1.32 (inactive) | -0.94 (inactive) | -0.141 (inactive) | -0.44 (inactive) | 0.605 | 0.0184 | 0.223 | 0.416 | 0.692
2 | C=CCNC(=O)[C@H]1[C@@H]2C(=O)O[C@@H](c3ccccc3)[C@@H](c3ccccc3)N2[C@@H](c2ccc(O)cc2)[C@]12C(=O)N(C(=O)OCCOC)c1ccc(C#CCCO)cc12 | 0.317 | -0.185 (inactive) | -0.176 (inactive) | -0.141 (inactive) | 0.567 (inactive) | -0.0841 | -0.0954 | 0.846 | 0.432 | 1.08
3 | COCCOC(=O)N1C(=O)[C@@]2(c3cc(C#CCNC(N)=O)ccc31)[C@H](c1ccc(OCCO)cc1)N1[C@H](c3ccccc3)[C@H](c3ccccc3)OC(=O)[C@H]1[C@@H]2C(=O)N1CCc2cc(OC)c(OC)cc2C1 | 0.426 | -0.0916 (inactive) | -1.59 (inactive) | -0.471 (inactive) | -0.644 (inactive) | 0.175 | -0.0136 | 0.0053 | -0.193 | 0.815
4 | CC(C)c1ccc(NN2C(C(O)c3c(F)cccc3Cl)C=CC3C(=O)N(c4ccccc4)C(=O)C32)cc1 (stereo not given) | 0.658 | -0.78 (inactive) | -0.53 (inactive) | -0.519 (inactive) | 0.746 (inactive) | 1.47 | 0.765 | 0.213 | -0.164 | -0.182
5 | COc1ccc(C(O)C2C=CC3C(=O)N(c4ccccc4)C(=O)C3N2Nc2ccc([N+](=O)[O-])cc2)cc1OCc1ccccc1 (stereo not given) | 1.43 | -0.317 (inactive) | 0.208 (inactive) | -0.387 (inactive) | -0.588 (inactive) | 0.935 | 1.16 | -0.153 | 0.159 | -0.381
6 | CC(C)(C)OC(=O)CC[C@@]1(C(=O)O)N=C(c2ccc(OCCCO)cc2)O[C@@H]1c1ccccc1N=[N+]=[N-] | 0.52 | 0.0429 (inactive) | 0.561 (inactive) | -0.183 (inactive) | -0.406 (inactive) | 1.01 | 0.179 | 1.21 | 1.22 | -0.905
7 | O=C1O[C@H](c2ccccc2)[C@H](c2ccccc2)N2[C@H]1[C@@H](C(=O)Nc1nc3ccccc3s1)[C@]1(C(=O)Nc3ccccc31)[C@H]2c1ccc(O)cc1 | 0.0365 | -1.69 (inactive) | -0.363 (inactive) | 0.478 (inactive) | 0.757 (inactive) | 1.2 | -0.0736 | -0.0245 | 0.414 | 1.51
8 | CC(C)N1C(=O)C[C@@](C(=O)NCc2ccccc2)(c2ccc([N+](=O)[O-])cc2)[C@H]1c1ccc(CO)cc1 | -0.214 | -1.5 (inactive) | -0.936 (inactive) | 1.03 (inactive) | -0.703 (inactive) | -0.939 | 0.0275 | 1.35 | 0.529 | 0.235
9 | COCCOC(=O)N1C(=O)[C@@]2(c3cc(C#Cc4ccc(OC)cc4)ccc31)[C@H](C(=O)N1CCN(c3ncccn3)CC1)[C@H]1C(=O)O[C@H](c3ccccc3)[C@H](c3ccccc3)N1[C@@H]2c1ccc(O)cc1 | -0.0081 | -3.61 (inactive) | -1.03 (inactive) | -0.191 (inactive) | 0.0921 (inactive) | -0.0988 | -0.0762 | 0.561 | -0.007 | 0.736
10 | C=C(C(=O)CC[C@H](OC(C)=O)c1ccc(OCCO)cc1)C(C)C | 0.35 | -8.04 (active) | -0.28 (inactive) | 1.63 (inactive) | 0.655 (inactive) | 0.934 | -0.125 | 0.612 | 0.909 | 2.13
11 | CC(C)C(O)C1C=CC2C(=O)N(c3ccccc3)C(=O)C2N1Nc1ccc(C#N)cc1 (stereo not given) | 0.612 | 0.388 (inactive) | -0.783 (inactive) | 0.629 (inactive) | 0.813 (inactive) | 0.761 | 0.388 | -0.0618 | 0.719 | 0.0011
12 | CCOC(=O)[C@H]1C/C=C/C[C@H](C(=O)OCC)C(=O)O[C@H]2[C@@H](OC)O[C@H](CO)[C@@H](OC(=O)Nc3ccc4c(c3)OCO4)[C@@H]2OC1=O | 0.285 | -6.55 (inactive) | -0.353 (inactive) | 0.484 (inactive) | -1.61 (inactive) | -0.0265 | 0.0342 | 0.687 | 0.126 | 0.903
13 | COC(=O)[C@@]1(Cc2ccccc2N=[N+]=[N-])COC(c2ccc(OCCCO)cc2)=N1 | 0.193 | -2.44 (inactive) | 0.335 (inactive) | 0.675 (inactive) | 1.68 (inactive) | 0.175 | -0.0639 | 0.678 | 1.17 | -0.0614
14 | COC(=O)[C@@]1(Cc2ccccc2)[C@H]2c3cc(C(=O)N4CCCC4)n(Cc4ccc(C)o4)c3C[C@H]2CN1C(=O)c1ccccc1 | -0.135 | -2.17 (inactive) | -0.544 (inactive) | 0.962 (inactive) | 1.16 (inactive) | 1.15 | 0.181 | 0.0769 | 0.537 | -0.21
15 | CN(C)CCCCNC(=O)[C@H]1C[C@H]2C(=O)N[C@@H](Cc3ccccc3)C(=O)N2[C@H]1c1ccc(O)cc1 | 0.335 | -2.14 (inactive) | -1.49 (inactive) | -1.9 (inactive) | -0.32 (inactive) | 1.34 | -0.128 | 1.87 | 0.734 | 2.09
16 | COC(=O)[C@@]1(Cc2ccc(F)cc2)[C@H]2c3cc(C(=O)N4CCCC4)n(Cc4cccc5ccccc45)c3C[C@H]2CN1C(=O)c1ccccc1 | 0.255 | -1.8 (inactive) | 0.233 (inactive) | 0.397 (inactive) | 0.422 (inactive) | 0.95 | 0.434 | 0.341 | -0.0286 | -0.408
17 | Cc1cc(C)c(C(O)C2C=CC3C(=O)N(C)C(=O)C3N2Nc2ccccc2)c(C)c1 (stereo not given) | 0.701 | 1.06 (inactive) | 0.3 (inactive) | 0.246 (inactive) | -0.354 (inactive) | 0.66 | 1.55 | 0.405 | 0.738 | -0.0207
18 | CCOC(=O)C1=C[C@@H](CC)N(S(=O)(=O)c2ccc(C)cc2)[C@H]1c1ccccc1 | 0.214 | -3.47 (inactive) | -0.0903 (inactive) | 0.22 (inactive) | -0.55 (inactive) | 1.09 | 0.226 | 0.391 | 0.637 | 0.0552
19 | COC(=O)[C@@]1(Cc2ccccc2)[C@H]2c3cc(C(=O)N(C)C)n(Cc4cc(C)n(C)n4)c3C[C@H]2CN1C(=O)c1ccccc1 | 0.0704 | -1.31 (inactive) | 0.381 (inactive) | 2.3 (inactive) | 1.92 (inactive) | 1.63 | 0.606 | 1.31 | 1.99 | 0.278
20 | O=C1OCC=C[C@H]2OC34C=CCN(c5ccc(Cl)cc5)C(=O)[C@H]3N(CCCCCCO)C(=O)[C@@H]4[C@@H]12 (stereo not given in full) | -0.557 | -0.652 (inactive) | 1.36 (inactive) | 1.41 (inactive) | -0.0889 (inactive) | -0.857 | -0.0494 | -1.39 | -1.21 | -0.38
21 | [N-]=[N+]=NCc1ccccc1[C@H]1OC(c2ccc(OCCCO)cc2)=N[C@@]1(CCS(=O)(=O)c1ccccc1)C(=O)N1CCOCC1 | 1.03 | -0.865 (inactive) | 0.164 (inactive) | 0.526 (inactive) | 0.363 (inactive) | 1.62 | 0.556 | 1.7 | 1.85 | -0.164
22 | CCCCC=C[C@@H](NC(=O)c1ccco1)c1ccccc1 | 0.143 | -1.08 (inactive) | -0.668 (inactive) | 0.19 (inactive) | -0.0695 (inactive) | 0.889 | 0.194 | 0.129 | 0.225 | 0.0154
23 | CC(C)C(=C=CC[C@@H](O)c1ccccc1OCCO)C[C@@H](O)c1ccccn1 | -0.0212 | -1.3 (inactive) | 0.497 (inactive) | 1.19 (inactive) | -0.3 (inactive) | -0.0132 | 0.0275 | 0.276 | -0.303 | 1.14
24 | COCCOC(=O)N1C(=O)[C@@]2(c3cc(C#CCNC(N)=O)ccc31)[C@H](c1ccc(O)cc1)N1[C@H](c3ccccc3)[C@H](c3ccccc3)OC(=O)[C@H]1[C@@H]2C(=O)NC[C@H](O)c1ccccc1 | 0.545 | 0.123 (inactive) | 0.00448 (inactive) | -0.606 (inactive) | -0.197 (inactive) | -0.0027 | 0.415 | 0.76 | 0.353 | 1.75
25 | C[C@H]1NC(=O)[C@H](Cc2ccccc2)NC(=O)[C@@]23C(=O)N[C@@H](Cc4ccccc4)C2[C@H](C)[C@@]2(C)O[C@H]2C3/C=C/C/C=C\CNC1=O (stereo not given in full) | -0.182 | -0.679 (inactive) | 0.615 (inactive) | 2.67 (inactive) | -0.522 (inactive) | -0.496 | -0.179 | -0.477 | -0.402 | 0.249
26 | CC(C)(C)OC(=O)CC[C@@]1(C(=O)NCCN2CCOCC2)N=C(c2ccc(OCCCO)cc2)O[C@@H]1c1ccccc1 | 0.739 | 0.256 (inactive) | 0.174 (inactive) | -1.33 (inactive) | -0.998 (inactive) | 1.12 | 0.248 | 0.388 | -0.522 | 0.306
27 | O=C/C=C/c1ccc2c(c1)OCO2 | 0.0218 | -1.95 (inactive) | -1.39 (inactive) | -0.491 (inactive) | 0.106 (inactive) | -0.142 | -0.0509 | 0.219 | 0.0622 | 0.504
28 | CC(=O)C1=CCC(c2ccccc2)N(S(=O)(=O)c2ccc(C)cc2)C1 (stereo not given) | -0.004 | -1.06 (inactive) | -0.65 (inactive) | -0.116 (inactive) | 0.151 (inactive) | 1.69 | -0.0087 | 0.911 | 1.55 | -0.194
